Growth inhibition data for 38 compounds are collected here from PubChem BioAssay (NCI).

Each structure is given as a SMILES string. Compounds without any hit were thinned out: in the full panel of roughly 79,000, 15% have a hit. A number with no mark means an inactive call. The source made the active and inactive calls. No stated cut-off is given here; in the data, active means growth inhibition above about 70%; inactive means the rest.

Assay [1] in a line: NCI Yeast Anticancer Drug Screen. Data for the rad50 strain (AID 155).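 Further: 0% = growth of vehicle-only cultures of the same strain.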 The conditions noted are these: S. cerevisiae rad50 strain growth inhibition; at 50.0 µM; hits give high values. The method, boiled down: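 Genetically altered yeast (DNA repair pathway); compound treatment; growth inhibition vs vehicle ctrl.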
Assay [2] in a line: NCI Yeast Anticancer Drug Screen. Data for the mec2-1 strain (AID 157). The conditions noted are these: S. cerevisiae mec2-1 strain, at 50.0 µM, hits give high values. The method, boiled down: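 Using mec2-1 yeast: add compound, measure growth, express inhibition versus vehicle-treated cultures.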
Assay [3] can be described thus: NCI Yeast Anticancer Drug Screen. Data for the sgs1 mgt1 strain (AID 161).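 Further: 0% = growth of cultures given vehicle only.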 Conditions: S. cerevisiae sgs1 mgt1 strain, at 50.0 µM, hits give high values. A digest of the protocol:
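Yeast cells carrying a defined DNA-repair defect were exposed to test compounds. Growth inhibition was measured relative to vehicle-treated controls.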

The nature of assay [4]: NCI Yeast Anticancer Drug Screen. Data for the cln2 rad14 strain (AID 165).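 Further: 0% = growth equal to vehicle treated cultures.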 The conditions noted are these: S. cerevisiae cln2 rad14 strain, at 50.0 µM, hits give high values. A digest of the protocol: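 Yeast strain cln2 rad14, bearing defects in cell cycle control and DNA repair, serves as the test system; values reflect growth inhibition compared with vehicle.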
Assay [5] in a line: NCI Yeast Anticancer Drug Screen. Data for the bub3 strain (AID 167). Conditions: S. cerevisiae bub3 mutant strain, at 50.0 µM, hits give high values. The method, boiled down:
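Yeast carrying a defined mutation is treated with each compound, and growth is compared with that of vehicle-exposed cells to give inhibition.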

Assay [6] is described as follows: NCI Yeast Anticancer Drug Screen. Data for the mlh1 rad18 strain (AID 175). The conditions noted are these: S. cerevisiae mlh1 rad18 strain growth inhibition; at 50.0 µM; hits give high values. A digest of the protocol: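 Steps: expose repair-defective yeast to compound; measure growth; express inhibition against vehicle-treated controls.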

On to `CC(C)N(CC(=O)NC(=O)c1ccccc1)C(C)C`, for which the growth inhibition in assay [1] is -2.85%; in assay [2], -6.45%; in assay [3], -3.55%; in assay [4], -32.9%; in assay [5] it was 0.05%; in assay [6], -2.6%.

Regarding `NOCc1cc(Cl)sc1Cl`, the growth inhibition is 24.9% in assay [1]; -2.9% in assay [2]; 6.1% in assay [3]; 60% in assay [4]; -23.9% in assay [5]; 11.3% in assay [6].

With `O=S(Cc1ccccc1)/C(=C/NC(=S)N=Nc1c(O)[nH]c2ccccc12)c1ccccc1` (stereo not drawn), the growth inhibition in assay [1] was 15.3%; in assay [2], -11.1%; in assay [3], 14.2%; in assay [4] it was 33.2%; in assay [5], -4.1%; in assay [6], -3.1%.

On to `CCN(CC)CCCNc1c2c(nc3c(OC)cccc13)CCCC2`, for which the growth inhibition is -38.4% in assay [1]; 10.7% in assay [2]; -6.7% in assay [3]; -41.6% in assay [4]; 5.95% in assay [5]; -2.45% in assay [6].

With `CCCc1[nH]n(-c2ccccc2)c(=O)c1N=Nc1ccc(Cl)cc1`, the growth inhibition in assay [1] was -4.25%; in assay [2] it was -6.65%; in assay [3], -9.95%; in assay [4], -5.1%; in assay [5] it was -7.6%; in assay [6] it was -0.8%.

For the compound `OC(C1COCO1)C1OCOC1C1COCO1` (stereo not drawn), the growth inhibition in assay [1] is 21.6%; in assay [2], 9.45%; in assay [3], 3.2%; in assay [4], 3.55%; in assay [5] it was -11.2%; in assay [6], 6.15%.

Regarding `CC[C@@]1(OC(=O)CN2CCNCC2)C(=O)OCc2c1cc1n(c2=O)Cc2cc3ccccc3nc2-1`, the growth inhibition in assay [1] is 52.1%; in assay [2], 70.8% (active); in assay [3], 49.1%; in assay [4], 29.6%; in assay [5] it was 26.1%; in assay [6], 10.1%.

On to `C/C(CC(=O)Nc1ccc(C)cc1)=N\NC(N)=S`, for which the growth inhibition in assay [1] is -13.5%; in assay [2] it was -7.7%; in assay [3], 3.45%; in assay [4], 8.3%; in assay [5], -1%; in assay [6], -19.6%.

Turning to `CC1=CC2CC(C)C1(C)CCc1ccoc12` (stereo not drawn), the growth inhibition in assay [1] was 2.8%; in assay [2], -11.7%; in assay [3], -2.8%; in assay [4], 6.75%; in assay [5] it was 9.85%; in assay [6], 4.7%.

On to `CCC1([N+](=O)[O-])COC2(CCCCC2)OC1`, for which the growth inhibition in assay [1] was 6.95%; in assay [2] it was 23.7%; in assay [3], -11.4%; in assay [4] it was -1.35%; in assay [5], 13.6%; in assay [6], -13.1%.

`NCCCn1[nH]c(=O)c2ncccc2c1=O`: the growth inhibition in assay [1] is -60.1%; in assay [2], -28.8%; in assay [3] it was -11.7%; in assay [4], -91.5%; in assay [5], -21.6%; in assay [6], -18.7%.

With `Cc1nc(N)[nH]c(=O)c1CCCN(c1ccccc1)S(=O)(=O)c1ccc(N)cc1`, the growth inhibition in assay [1] is 9.4%; in assay [2], -1.35%; in assay [3] it was -2.3%; in assay [4], -22.9%; in assay [5] it was -2.35%; in assay [6] it was 19.6%.

Regarding `Cc1cc([N+](=O)[O-])c(NCCOC(=O)c2ccc([N+](=O)[O-])cc2)c([N+](=O)[O-])c1`, the growth inhibition in assay [1] was -24.1%; in assay [2] it was -6.55%; in assay [3], -10.9%; in assay [4], -69.2%; in assay [5] it was 2.8%; in assay [6], -10.7%.

For the compound `O=CC1(CCc2ccccc2)NC(=O)NC1=O` (stereo not drawn), the growth inhibition in assay [1] was 5.3%; in assay [2], 11.2%; in assay [3] it was 2.55%; in assay [4] it was -18.9%; in assay [5], -0.4%; in assay [6], 1.25%.

Turning to `CSc1nc2cc(S(=O)(=O)N3CCCCC3)ccc2s1`, the growth inhibition was -34.5% in assay [1]; -21.8% in assay [2]; -25.5% in assay [3]; -52.6% in assay [4]; -89.3% in assay [5]; -7% in assay [6].

Turning to `O=C(O)C1CCC2SC(F)(F)C(F)(F)C2C1` (stereo not drawn), the growth inhibition in assay [1] is -4.05%; in assay [2] it was 12.2%; in assay [3] it was 2.65%; in assay [4], 12.5%; in assay [5], 8.55%; in assay [6], 11.6%.

For `CN(C)CCO[Si](C)(c1ccccc1)c1ccc(F)cc1` (stereo not drawn), the growth inhibition in assay [1] is 16.6%; in assay [2], -7.95%; in assay [3], 20.6%; in assay [4], -10.1%; in assay [5], 11.8%; in assay [6] it was 3.95%.

As to `CC(=O)Nc1ccc2nc(/C=C/c3ccc(N(C)C)cc3)c(=O)oc2c1`, the growth inhibition in assay [1] is 38.5%; in assay [2], 18.6%; in assay [3], 25.5%; in assay [4], 16.7%; in assay [5], 20.1%; in assay [6], 29.9%.

For the compound `COc1cc(C)c(N)cc1N`, the growth inhibition is -2.7% in assay [1]; -16.9% in assay [2]; 11.3% in assay [3]; -14% in assay [4]; -1% in assay [5]; 15.7% in assay [6].

As for `CCOP(=O)(OCC)OCCCCn1cnc2c1c(=O)n(C)c(=O)n2C`, the growth inhibition was -32% in assay [1]; -9.4% in assay [2]; -15.7% in assay [3]; -38% in assay [4]; -2.65% in assay [5]; -3.1% in assay [6].

Turning to `BrC12c3ccccc3C(Br)(c3ccccc31)c1ccccc12`, the growth inhibition was 5.95% in assay [1]; 5.6% in assay [2]; -3.15% in assay [3]; -7.4% in assay [4]; -5.3% in assay [5]; 6.2% in assay [6].

As for `C1=C(CN2CCCCC2)Oc2ccccc2O1`, the growth inhibition in assay [1] was 25.3%; in assay [2], 36.9%; in assay [3], 42.5%; in assay [4], 46%; in assay [5], 21.3%; in assay [6] it was 34.9%.

As for `CC(C)=NOC(CCOC(=O)c1ccccc1)COC(=O)c1ccccc1` (stereo not drawn), the growth inhibition in assay [1] is -13.6%; in assay [2], 0.1%; in assay [3] it was -1.35%; in assay [4], -10.4%; in assay [5], -11.8%; in assay [6] it was 7.75%.

With `Cc1cc2nc3c(=O)[nH]c(=O)nc-3n(CCO)c2cc1C`, the growth inhibition in assay [1] is -0.5%; in assay [2], 1.5%; in assay [3], 8.6%; in assay [4] it was -39.4%; in assay [5], 6.15%; in assay [6] it was -9.95%.

As to `CCCCC1=CC1(C#N)[N+](=O)[O-]` (stereo not drawn), the growth inhibition in assay [1] is 33.4%; in assay [2], 11.5%; in assay [3], 20.5%; in assay [4], 21.6%; in assay [5] it was 17.3%; in assay [6], 27.8%.

For `S=C(Cc1ccc2ccccc2c1)N1CCOCC1`, the growth inhibition in assay [1] is 29.4%; in assay [2], 1.95%; in assay [3], -2.1%; in assay [4], 23.6%; in assay [5], 30.4%; in assay [6], 12.9%.

Take `Nc1nc(N)c2ncn(Cc3c(Cl)cccc3Cl)c2n1`: the growth inhibition in assay [1] is -3.75%; in assay [2], -3.95%; in assay [3], 1.9%; in assay [4] it was 6.8%; in assay [5], 4.15%; in assay [6], -9.65%.

Take `CCN(CC)CCOC(=O)c1cc(C(C)O)nc2ccccc12` (stereo not drawn): the growth inhibition in assay [1] was 0.6%; in assay [2], 12.3%; in assay [3] it was -10.5%; in assay [4] it was 0.55%; in assay [5], 21.6%; in assay [6], -7.1%.

In the case of `O=C(CC(c1ccccc1)C1CCCN(c2ccccc2)S1(=O)=O)c1ccccc1` (stereo not drawn), the growth inhibition in assay [1] was 26.6%; in assay [2], 1.2%; in assay [3], 11.1%; in assay [4], 16.9%; in assay [5], -3.05%; in assay [6], 23.1%.

On to `[O-]c1on[n+](-c2ccccc2)c1CN1CCOCC1`, for which the growth inhibition was -8.2% in assay [1]; -8.35% in assay [2]; -9.9% in assay [3]; -45% in assay [4]; 8.1% in assay [5]; -3.05% in assay [6].

For the compound `Cn1cncc1CC1COC(=O)C1C(O)c1ccccc1` (stereo not drawn), the growth inhibition in assay [1] was 11%; in assay [2], 8.45%; in assay [3] it was -14.2%; in assay [4], -1.5%; in assay [5], -26.9%; in assay [6], -53.9%.

In the case of `CC(C)OCC(O)CNCCN` (stereo not drawn), the growth inhibition in assay [1] is -30.8%; in assay [2] it was -20.9%; in assay [3], -7.9%; in assay [4], -2.5%; in assay [5], -21%; in assay [6], -0.75%.

Turning to `CC(=O)Oc1cc(O)oc(=O)c1`, the growth inhibition is 33% in assay [1]; -14.8% in assay [2]; 21.1% in assay [3]; 19.3% in assay [4]; 11.3% in assay [5]; 13.1% in assay [6].

In the case of `CN(C)c1ccc(/C=C(/NC(=O)c2ccccc2)C(N)=O)cc1`, the growth inhibition in assay [1] was 13.9%; in assay [2], 4.55%; in assay [3], 8.95%; in assay [4] it was 8.1%; in assay [5], 7.6%; in assay [6], 5.1%.

For `O=S(=O)(c1ccccc1)N1CN(S(=O)(=O)c2ccccc2)CN(S(=O)(=O)c2ccccc2)C1`, the growth inhibition in assay [1] is 0.95%; in assay [2], -9.35%; in assay [3], 19.5%; in assay [4], 10.6%; in assay [5], 17.9%; in assay [6], 6.35%.

On to `CCOC(=O)Cc1nc2ccc3c(c2[nH]c1=O)C(=O)c1ccccc1C3=O`, for which the growth inhibition was 34.7% in assay [1]; 30.1% in assay [2]; 17.1% in assay [3]; 29.4% in assay [4]; 33.2% in assay [5]; 67.8% in assay [6].

With `C=C1C(=O)[C@@]23CC[C@@H]4[C@@]5(C)CCC[C@@]4(OC5=O)[C@@]2(C)CC[C@@H]1C3`, the growth inhibition is 92.1% (active) in assay [1]; 93.7% (active) in assay [2]; 93.8% (active) in assay [3]; 89.3% (active) in assay [4]; 93.3% (active) in assay [5]; 92.3% (active) in assay [6].

On to `NCCCCN(CCCN)Cc1ccccc1`, for which the growth inhibition in assay [1] is -4.8%; in assay [2] it was -1.25%; in assay [3], -17.1%; in assay [4] it was 11.6%; in assay [5] it was -4%; in assay [6], -58.9%.
